Here are results for 11 compounds from ChEMBL document CHEMBL3988442, “University of Dundee, Small-Polar-MMV Screening Library” (2021).

What all share (design): scale not given: direction of the effect not stated beside the values
For assay [1], the target named is Protein translocase subunit SecA (Escherichia coli (strain K12)) (UniProt P10408). Description: Assay to Identify E. coli SecA ATPase Inhibitors. In kind it is functional. The following applies: 30 µM.
Assay [2] deals with T1, Ubiquitin-activating enzyme e1, putative (Leishmania donovani (strain BPK282A1)) (UniProt E9BSI1).
T1 sequence (whole entry): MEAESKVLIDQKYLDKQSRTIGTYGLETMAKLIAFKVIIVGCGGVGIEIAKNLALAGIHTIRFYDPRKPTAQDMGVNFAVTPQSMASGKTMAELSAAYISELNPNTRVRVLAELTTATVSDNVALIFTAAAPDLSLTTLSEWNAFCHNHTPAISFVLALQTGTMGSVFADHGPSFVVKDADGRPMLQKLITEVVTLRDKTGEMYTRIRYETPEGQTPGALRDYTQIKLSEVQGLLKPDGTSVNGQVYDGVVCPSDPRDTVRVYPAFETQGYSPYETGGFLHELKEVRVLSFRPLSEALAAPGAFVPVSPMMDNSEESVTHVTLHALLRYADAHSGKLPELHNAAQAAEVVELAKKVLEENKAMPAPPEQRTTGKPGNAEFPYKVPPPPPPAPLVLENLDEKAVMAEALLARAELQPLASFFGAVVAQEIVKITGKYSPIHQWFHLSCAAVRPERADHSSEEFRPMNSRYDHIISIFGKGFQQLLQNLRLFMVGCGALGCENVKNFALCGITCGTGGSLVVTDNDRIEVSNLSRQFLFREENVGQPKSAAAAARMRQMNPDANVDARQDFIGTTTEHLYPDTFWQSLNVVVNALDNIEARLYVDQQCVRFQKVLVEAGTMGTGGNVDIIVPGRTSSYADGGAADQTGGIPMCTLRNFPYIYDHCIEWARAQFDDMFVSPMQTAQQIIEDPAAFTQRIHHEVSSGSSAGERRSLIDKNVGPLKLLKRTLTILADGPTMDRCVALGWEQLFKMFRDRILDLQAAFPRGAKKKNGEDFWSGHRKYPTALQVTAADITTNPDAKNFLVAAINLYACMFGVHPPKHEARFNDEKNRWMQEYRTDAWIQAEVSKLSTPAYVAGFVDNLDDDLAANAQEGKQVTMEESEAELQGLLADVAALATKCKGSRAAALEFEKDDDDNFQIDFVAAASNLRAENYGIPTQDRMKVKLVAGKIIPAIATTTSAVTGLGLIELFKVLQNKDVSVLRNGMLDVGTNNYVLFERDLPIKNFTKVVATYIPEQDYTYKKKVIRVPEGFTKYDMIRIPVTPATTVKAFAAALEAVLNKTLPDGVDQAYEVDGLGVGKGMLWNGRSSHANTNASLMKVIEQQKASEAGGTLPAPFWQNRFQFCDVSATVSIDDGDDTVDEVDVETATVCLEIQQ
Nature of the assay: Leishmania donovani Ubiquitin Activating Enzyme (LdE1). It is filed as functional. As to conditions: 30 µM.

The target in assay [3] is AMP-activated protein kinase, AMPK (Homo sapiens) (UniProt P54646+O43741+P54619+Q9UGJ0+Q9Y478+Q13131+Q9UGI9). Description: AMP-dependent Kinase enzyme assay. An in vitro enzyme assay that detects ADP turnover that is directly proportional to AMPK activity. This uses naive AMPK that is activated during the assay with MK-8722. It is filed as functional. As to conditions: 30 µM.

Assay [4] has as its target Sialic acid-binding Ig-like lectin 9 (Homo sapiens) (UniProt Q9Y336). Description: Hs-Siglec9 ALPHAscreen SOP 20170721. The following applies: 10 µM. (In general: In Alpha technology, singlet oxygen from a donor bead excites a nearby acceptor bead.)
The test system of assay [5] is Trypanosoma cruzi. Nature of the assay: Trypanosoma cruzi phosphomannomutase and mannose-1-phosphate guanylyltransferase assay. It is filed as functional. The following applies: 10 µM.
The target of assay [6] is T2, Arginase-2, mitochondrial (Homo sapiens) (UniProt P78540).
T2 sequence (whole entry): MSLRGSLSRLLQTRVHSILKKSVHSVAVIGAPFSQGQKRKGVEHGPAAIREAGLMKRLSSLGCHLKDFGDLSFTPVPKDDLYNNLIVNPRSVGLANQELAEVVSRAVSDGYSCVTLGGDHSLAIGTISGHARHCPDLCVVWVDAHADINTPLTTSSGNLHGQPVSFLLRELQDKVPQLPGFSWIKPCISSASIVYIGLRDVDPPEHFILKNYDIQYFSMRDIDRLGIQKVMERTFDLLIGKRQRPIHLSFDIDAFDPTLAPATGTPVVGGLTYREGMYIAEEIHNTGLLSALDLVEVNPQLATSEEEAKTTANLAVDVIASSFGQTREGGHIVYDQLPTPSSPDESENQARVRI
Description: in vitro enzyme assay to detect the production of urea directly proportional to the activity of Arginase II. Further: in the data most compounds retested in dose-response had high values. It is filed as functional. The following applies: 33.3 µM.

In assay [7] the target is T3, Proteasome subunit beta (Trypanosoma cruzi) (UniProt O96673).
T3 sequence (whole entry): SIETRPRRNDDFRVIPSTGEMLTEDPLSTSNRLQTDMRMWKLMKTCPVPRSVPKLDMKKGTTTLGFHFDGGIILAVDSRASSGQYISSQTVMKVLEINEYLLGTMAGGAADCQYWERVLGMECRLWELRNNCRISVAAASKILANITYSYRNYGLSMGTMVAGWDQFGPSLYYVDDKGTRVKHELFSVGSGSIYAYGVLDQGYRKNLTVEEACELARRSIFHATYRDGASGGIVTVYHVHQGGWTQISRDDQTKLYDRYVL
Description: Trypanosoma cruzi proteasome chymotrypsin-like activity (TcProtChymo) assay. Further: in the data most compounds retested in dose-response had high values. In kind it is functional. As to conditions: 9.37 µM.

Assay [8] is filed under the species Homo sapiens. Nature of the assay: To identify inhibition of the IFN signalling (Jak-Stat) pathway via expression of an eGFP reporter gene under the control of an IFN-stimulated response element (ISRE) containing MxA promoter. It is filed as functional. As to conditions: 30 µM. In general terms: Reporter assays use an easily measured gene product as a stand-in for the process of interest.

Assay [9] addresses T4, Tyrosyl-tRNA synthetase, putative (Trypanosoma cruzi (strain CL Brener)) (UniProt Q4DSP6).
T4 sequence (whole entry): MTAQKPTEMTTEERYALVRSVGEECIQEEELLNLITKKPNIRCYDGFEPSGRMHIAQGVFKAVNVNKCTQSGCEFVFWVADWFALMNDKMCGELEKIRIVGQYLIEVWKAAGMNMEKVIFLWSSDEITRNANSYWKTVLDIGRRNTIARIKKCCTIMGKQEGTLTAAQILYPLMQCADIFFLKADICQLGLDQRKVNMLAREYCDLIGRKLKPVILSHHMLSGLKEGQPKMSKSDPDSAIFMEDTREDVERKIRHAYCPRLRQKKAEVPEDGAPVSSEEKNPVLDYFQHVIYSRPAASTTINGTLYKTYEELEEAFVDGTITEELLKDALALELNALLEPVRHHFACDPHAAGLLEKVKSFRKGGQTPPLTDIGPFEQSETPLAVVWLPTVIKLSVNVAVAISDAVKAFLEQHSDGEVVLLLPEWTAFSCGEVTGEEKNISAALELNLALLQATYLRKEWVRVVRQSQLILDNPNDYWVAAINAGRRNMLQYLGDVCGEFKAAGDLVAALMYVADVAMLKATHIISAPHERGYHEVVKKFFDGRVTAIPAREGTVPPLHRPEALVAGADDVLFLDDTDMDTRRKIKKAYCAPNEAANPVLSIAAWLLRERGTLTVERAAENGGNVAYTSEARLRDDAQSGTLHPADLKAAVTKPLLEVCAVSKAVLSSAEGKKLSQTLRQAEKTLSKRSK
Description: Trypanosoma cruzi tyrosyl tRNA synthetase (TcYRS) _High Tyrosine SOP. Further: in the data most compounds retested in dose-response had high values. It is filed as functional. As to conditions: 30 µM.

The target of assay [10] is T4, Tyrosyl-tRNA synthetase, putative (Trypanosoma cruzi (strain CL Brener)). Nature of the assay: Trypanosoma cruzi tyrosyl tRNA synthetase (TcYRS) SOP. In kind it is functional. As to conditions: 30 µM.
Assay [11] addresses Chromo domain-containing protein 1 (Saccharomyces cerevisiae (strain ATCC 204508 / S288c) (Baker's yeast)) (UniProt P32657). Description: ScCHD-1 Enzyme Inhibition Assay. Further: in the data most compounds retested in dose-response had high values. It is filed as functional. As to conditions: 30 µM.

For some of these results: Entries with a potency or affinity are not part of this list.

Sequence of Protein translocase subunit SecA (Escherichia coli (strain K12)) (P10408 whole entry): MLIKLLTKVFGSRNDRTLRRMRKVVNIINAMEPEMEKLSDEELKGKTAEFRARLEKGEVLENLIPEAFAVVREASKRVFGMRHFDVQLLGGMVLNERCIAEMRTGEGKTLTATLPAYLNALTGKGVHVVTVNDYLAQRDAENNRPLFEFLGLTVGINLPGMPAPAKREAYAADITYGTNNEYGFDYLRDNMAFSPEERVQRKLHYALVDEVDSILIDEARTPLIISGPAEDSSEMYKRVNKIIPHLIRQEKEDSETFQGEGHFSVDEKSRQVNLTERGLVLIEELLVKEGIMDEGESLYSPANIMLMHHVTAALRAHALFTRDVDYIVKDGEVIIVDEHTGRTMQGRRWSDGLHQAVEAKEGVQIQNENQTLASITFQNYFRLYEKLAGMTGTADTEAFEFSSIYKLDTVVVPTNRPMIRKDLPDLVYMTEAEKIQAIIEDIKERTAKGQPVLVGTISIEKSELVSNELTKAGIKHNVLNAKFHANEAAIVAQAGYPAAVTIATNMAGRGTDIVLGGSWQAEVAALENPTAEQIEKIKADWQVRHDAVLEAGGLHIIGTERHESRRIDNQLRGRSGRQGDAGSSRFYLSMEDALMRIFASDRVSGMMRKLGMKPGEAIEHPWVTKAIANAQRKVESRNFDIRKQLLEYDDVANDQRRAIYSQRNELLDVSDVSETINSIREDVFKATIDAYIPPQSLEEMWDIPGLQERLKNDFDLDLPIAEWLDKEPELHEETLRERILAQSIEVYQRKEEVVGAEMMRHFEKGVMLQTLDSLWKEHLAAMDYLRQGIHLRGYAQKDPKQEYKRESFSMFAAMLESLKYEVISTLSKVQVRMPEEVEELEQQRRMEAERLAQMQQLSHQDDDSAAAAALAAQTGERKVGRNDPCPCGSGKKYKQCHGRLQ
Sequence of Sialic acid-binding Ig-like lectin 9 (Homo sapiens) (Q9Y336 whole entry): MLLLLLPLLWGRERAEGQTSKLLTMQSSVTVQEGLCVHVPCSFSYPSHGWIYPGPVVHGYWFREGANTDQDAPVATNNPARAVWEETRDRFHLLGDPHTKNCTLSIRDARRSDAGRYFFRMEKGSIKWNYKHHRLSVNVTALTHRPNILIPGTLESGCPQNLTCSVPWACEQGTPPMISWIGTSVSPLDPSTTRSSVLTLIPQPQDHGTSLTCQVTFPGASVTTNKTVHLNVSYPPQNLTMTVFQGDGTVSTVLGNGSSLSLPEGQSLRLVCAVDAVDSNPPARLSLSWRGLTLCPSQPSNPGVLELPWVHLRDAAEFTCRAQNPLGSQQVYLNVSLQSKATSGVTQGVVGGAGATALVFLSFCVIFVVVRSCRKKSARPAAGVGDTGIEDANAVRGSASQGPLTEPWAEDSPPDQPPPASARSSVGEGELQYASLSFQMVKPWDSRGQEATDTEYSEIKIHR
Sequence of Chromo domain-containing protein 1 (Saccharomyces cerevisiae (strain ATCC 204508 / S288c) (Baker's yeast)) (P32657 whole entry, the tested form may be a part): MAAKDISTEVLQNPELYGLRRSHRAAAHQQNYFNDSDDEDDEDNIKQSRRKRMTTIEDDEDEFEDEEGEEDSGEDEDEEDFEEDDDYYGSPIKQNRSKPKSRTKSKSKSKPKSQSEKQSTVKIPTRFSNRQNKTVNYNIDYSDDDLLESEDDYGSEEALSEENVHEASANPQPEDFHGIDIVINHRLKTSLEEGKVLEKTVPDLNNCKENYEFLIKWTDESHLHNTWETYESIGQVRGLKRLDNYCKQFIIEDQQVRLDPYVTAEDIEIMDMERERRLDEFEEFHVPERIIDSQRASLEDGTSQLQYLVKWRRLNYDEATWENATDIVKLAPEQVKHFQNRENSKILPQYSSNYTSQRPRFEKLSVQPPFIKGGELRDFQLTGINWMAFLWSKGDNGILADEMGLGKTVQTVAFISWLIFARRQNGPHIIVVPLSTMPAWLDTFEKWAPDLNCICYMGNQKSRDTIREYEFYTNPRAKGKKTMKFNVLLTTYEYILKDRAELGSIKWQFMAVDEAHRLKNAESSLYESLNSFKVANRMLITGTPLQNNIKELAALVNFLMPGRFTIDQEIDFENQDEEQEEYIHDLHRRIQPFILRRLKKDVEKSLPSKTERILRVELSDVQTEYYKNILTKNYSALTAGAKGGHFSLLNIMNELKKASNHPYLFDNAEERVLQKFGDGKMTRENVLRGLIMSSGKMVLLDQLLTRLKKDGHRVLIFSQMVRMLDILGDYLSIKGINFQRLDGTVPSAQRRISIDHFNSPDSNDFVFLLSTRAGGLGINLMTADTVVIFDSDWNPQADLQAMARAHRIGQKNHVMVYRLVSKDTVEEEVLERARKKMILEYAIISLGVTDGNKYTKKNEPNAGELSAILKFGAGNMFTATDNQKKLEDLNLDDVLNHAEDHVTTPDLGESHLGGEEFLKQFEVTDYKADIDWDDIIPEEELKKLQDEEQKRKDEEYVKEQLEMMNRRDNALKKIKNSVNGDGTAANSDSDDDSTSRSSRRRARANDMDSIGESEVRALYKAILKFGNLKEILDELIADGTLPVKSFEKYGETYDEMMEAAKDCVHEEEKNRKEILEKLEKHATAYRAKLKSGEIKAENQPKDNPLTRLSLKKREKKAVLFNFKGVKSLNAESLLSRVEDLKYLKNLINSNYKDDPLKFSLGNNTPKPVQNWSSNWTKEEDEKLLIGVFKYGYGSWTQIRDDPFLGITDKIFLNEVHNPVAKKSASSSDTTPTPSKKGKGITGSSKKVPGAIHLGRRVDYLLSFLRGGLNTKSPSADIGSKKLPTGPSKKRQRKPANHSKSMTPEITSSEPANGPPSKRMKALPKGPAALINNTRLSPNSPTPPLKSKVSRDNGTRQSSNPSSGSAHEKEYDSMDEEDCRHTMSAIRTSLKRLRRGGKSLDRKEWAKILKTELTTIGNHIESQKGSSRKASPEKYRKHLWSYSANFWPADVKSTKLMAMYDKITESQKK

With `COCCO[C@H]1CCN(C(=O)C2CCOCC2)[C@H]1Cc1ccncc1`, the Percent Effect in assay [1] is -1.4%; in assay [2], 16%; in assay [3], -6.31%; in assay [4] it was -6.51%; in assay [5], -3.94%; in assay [6], -1.17%. In addition, the Percent Effect in assay [7] was 9.6%; in assay [8], 16.1%; in assay [9], 2.13%; in [10], 6.41%; in assay [11], -2.62%.
For `Cc1ccc(C(=O)NC(CN2CCCC2=O)c2ccccc2)c(=O)[nH]1` (stereo unspecified), the Percent Effect in [1] was -4.18%; in assay [2], 21.9%; in [3] it was -6.93%; in [4], 17.4%; in assay [5], 5.88%; in assay [6] it was 29.6%. Further, the Percent Effect in assay [7] was 9.23%; in [8] it was 2.33%; in assay [9], 5.38%; in assay [10], 15%; in [11] it was -5.93%.
For the compound `Cc1cc(C2CCCN(C(=O)c3ccc(C)[nH]c3=O)C2)n[nH]1` (stereo unspecified), the Percent Effect is 1.38% in assay [1]; 0% in assay [2]; -0.306% in assay [3]; 6.13% in [4]; -1.04% in assay [5]; -0.401% in [6]. The Percent Effect in assay [7] is 1.08%; in assay [8], -7.96%; in [9], 3.45%; in assay [10], -1.24%; in assay [11] it was 4.03%.
For the compound `CC(O)CN1CCN(C(=O)c2ccc(Br)o2)CC1` (stereo unspecified), the Percent Effect was -4.28% in assay [1]; 15.8% in [2]; 17.9% in assay [3]; -7.51% in assay [4]; -3.57% in assay [5]; 3.45% in assay [6]. For the same compound, the Percent Effect in [7] is 8.69%; in assay [8] it was 22.7%; in assay [9] it was 4.41%; in [10], 9.76%; in [11] it was -12.7%.
With `Cc1ccc(C(=O)NS(=O)(=O)c2cccc3cnccc23)c(=O)[nH]1`, the Percent Effect is -5.08% in assay [1]; 13.5% in assay [2]; -0.0909% in [3]; 7.48% in [4]; 0.65% in [5]; 1.66% in assay [6]. Moreover, the Percent Effect in assay [7] worked out at 6.64%; in assay [8] it was 13%; in assay [9], 6.93%; in assay [10], 15.8%; in [11], 2.35%.
For the compound `CCn1nc(C)c2ncnc(NCCCN3CCOCC3)c21`, the Percent Effect in assay [1] is -5.99%; in assay [2] it was 9.33%; in assay [3], -3.7%; in assay [4] it was 9.5%; in assay [5], 0.786%; in assay [6], -2.64%. Besides, the Percent Effect in [7] is 12.2%; in assay [8] it was -4.74%; in assay [9], 5.29%; in [10], 12.8%; in [11] it was -10.7%.
In the case of `O=C(COCc1nc(-c2ccncc2)no1)N1CCCCCC1`, the Percent Effect in [1] is -5.55%; in assay [2], 5.2%; in assay [3], -3.82%; in [4], 21.3%; in assay [5], -35.1%; in assay [6], -55.2%. Besides, the Percent Effect in [7] worked out at 8.65%; in [8], 15.5%; in assay [9], 5.38%; in assay [10], 13.6%; in [11], 120%.
`CCCOCC(=O)NS(=O)(=O)c1ccc2c(c1)OCCCO2`: the Percent Effect in [1] is -8.22%; in assay [2], 0%; in [3] it was 0.981%; in assay [4], -3.65%; in assay [5] it was -6.07%; in assay [6], 0%. The Percent Effect in assay [7] is -0.423%; in [8], 13.9%; in assay [9], -2.46%; in assay [10], -6.17%; in assay [11], 1.45%.
Regarding `O=C(NCCNc1ncccn1)C1CCN(CC(F)(F)F)CC1`, the Percent Effect is -4.28% in assay [1]; 18.9% in assay [2]; 5.29% in [3]; 1.52% in assay [4]; -6.51% in assay [5]; 0.802% in assay [6]. Moreover, the Percent Effect in assay [7] is 18.9%; in assay [8], 20.5%; in assay [9], 7.39%; in assay [10], 11.1%; in assay [11], -4.74%.
Consider `CC(=O)NC1CCCN(C(=O)c2ccc(Br)cc2O)C1` (stereo unspecified), for which the Percent Effect in [1] is -4.72%; in assay [2], 8.11%; in assay [3] it was -9.01%; in [4], 7.98%; in [5], -2.92%; in [6], 1.6%. In addition, the Percent Effect was 5.95% in assay [7]; 3.4% in assay [8]; 6.4% in assay [9]; 16.1% in assay [10]; -2.5% in assay [11].
Turning to `COc1c(CNC(c2ccc(F)cc2)c2nccn2C)c(C)nn1C` (stereo unspecified), the Percent Effect in assay [1] was -4.41%; in assay [2], 23.7%; in assay [3], -3.24%; in assay [4], -2.7%; in assay [5], 10.9%; in assay [6], -0.383%. In addition, the Percent Effect in assay [7] was 13.4%; in assay [8], 10.1%; in assay [9], 9.31%; in assay [10], 29.3%; in [11] it was -12.6%.
